Records with an inconclusive call do not appear. Where a call stands in place of a potency, no number is given. Active and inactive are the calls of the source. Unless noted, calls come from the whole dose curve; as a rule, active = well fitted cell-killing curve with a large enough effect in the repeat runs; inconclusive = weak or mixed curves, or effect the other way; inactive = flat fitted curve, though single readings scatter.

The text below walks through data of PubChem BioAssay (Tox21).

Sequence of Thyrotropin-releasing hormone receptor (Homo sapiens) (P34981 whole entry, looked up): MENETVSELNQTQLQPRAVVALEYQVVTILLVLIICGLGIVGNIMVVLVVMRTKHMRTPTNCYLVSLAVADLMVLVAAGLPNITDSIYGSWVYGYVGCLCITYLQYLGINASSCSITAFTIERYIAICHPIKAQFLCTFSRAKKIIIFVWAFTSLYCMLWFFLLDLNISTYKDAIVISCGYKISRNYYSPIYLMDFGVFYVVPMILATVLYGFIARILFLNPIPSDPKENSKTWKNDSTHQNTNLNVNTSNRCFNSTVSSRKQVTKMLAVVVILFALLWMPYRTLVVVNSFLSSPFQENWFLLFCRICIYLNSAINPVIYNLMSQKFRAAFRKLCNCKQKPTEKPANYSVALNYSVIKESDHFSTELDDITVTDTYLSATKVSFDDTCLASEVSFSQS

Test system in the first experiment: not listed separately
The experiment is described as follows: qHTS assay to identify small molecule agonists of the TGF-beta/Smad signaling pathway - cell viability counter screen (AID 1346829). Note: nearly all actives have a fitted effect of over 45% in size. Note: potency is the fitted concentration of half-maximal effect. Particulars: SBE-bla HEK293T viability, CellTiter-Glo luminescence, 5 h; series mostly up to 76.8 µM. The method in brief:
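Cytotoxicity counter screen: CellTiter-Glo luminescence (30 min, room temperature) measured in the SBE-bla HEK 293T reporter wells after 5 hr compound treatment at 37 C and the 2 hr substrate step.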
On the technique in general: qHTS replaces the single test concentration by a dilution series.
For the compound `Cc1cc(=O)oc2cc(N(C)C)ccc12`, the Potency result is “inactive”. Still for that read-out and setting: as for `OCCN(CCO)c1nc(N2CCCCC2)c2nc(N(CCO)CCO)nc(N3CCCCC3)c2n1`, the entry is “inactive”; as for `CCCCCCCC/C=C/CCCCCCCC1=NCCN1CCO`, “inactive”. Still for that read-out and setting: as for `Cc1cccc2c1cc1ccc3cccc4ccc2c1c34`, the entry is “inactive”; as for `CCCCCOC(=O)CCCC`, “inactive”; as for `Oc1cccc(-c2c3nc(c(-c4cccc(O)c4)c4ccc([nH]4)c(-c4cccc(O)c4)c4nc(c(-c5cccc(O)c5)c5ccc2[nH]5)CC4)C=C3)c1`, “inactive”. Still for that read-out and setting: to `O=[N+]([O-])c1ccccc1Nc1ccccc1` belongs “inactive”; to `CCCCC(CC)COC(=O)c1ccccc1C(=O)O` (stereo not drawn), “inactive”. In the case of `CCCC(=O)OC[C@@H](OC(=O)CCC)[C@@H](OC(=O)CCC)[C@H](Cn1c2nc(=O)[nH]c(=O)c-2nc2cc(C)c(C)cc21)OC(=O)CCC`, the Potency entry is “inactive”. On the same count and under the same terms, to `O=C(Nc1ccc(Oc2ccc(Cl)cc2)c(Cl)c1)c1cc(I)cc(I)c1O` belongs “inactive”; to `CCc1cc(Cc2cc(CC)c(N)c(CC)c2)cc(CC)c1N`, “inactive”.

`CCOC(=O)O[C@H](C)OC(=O)c1ccc2c(c1)cc(C(=O)NC1CCN(C(C)C)CC1)n2Cc1cc(-c2ccc(Cl)s2)on1`: the Potency is 45.8 µM (active). The same measure, in the same setting: to `CCN(CC)CCCC(C)Nc1c2ccc(Cl)cc2nc2ccc(OC)cc12` (stereo not drawn) belongs “inactive”; to `Cc1cc(O)c(C(C)(C)C)cc1C(C)(C)C`, 49 µM (active). Same read-out and setting: as for `CN1CCC(Nc2ncc3ncnc(Nc4ccc(F)c(Cl)c4)c3n2)CC1`, the entry is “inactive”; as for `CC[C@@]1(O)C(=O)OCc2c1cc1n(c2=O)Cc2c-1nc1ccccc1c2/C=N/OC(C)(C)C`, “inactive”. Still for that read-out and setting: to `CCN(C(=O)c1cc(C)cc(OC[C@H](C)Nc2ccncc2)c1)C(C)C` belongs “inactive”. Regarding `COc1ccc(CN2CCN(C(c3ccc(F)cc3)c3ccc(F)cc3)CC2)c(OC)c1OC`, the Potency is 23.9 µM (active).

Turning to `O=C(Nc1cccc(Cl)c1)OCC#CCCl`, the Potency result was “inactive”.

On to `O=C(NOCC1CC1)c1ccc(F)c(F)c1Nc1ccc(I)cc1Cl`, for which the Potency result is “inactive”.

In the case of `Nc1nc2ccccc2n1Cc1ccc(F)cc1`, the Potency result was “inactive”.

Consider `Clc1ccc2n[nH]nc2c1`, for which the Potency result is “inactive”. Same read-out and setting: as for `Oc1ccc(C2(c3ccc(O)cc3)CC3CC2C2CCCC32)cc1` (stereo not drawn), the entry is “inactive”; as for `Nc1ccc2c3c(cccc13)-c1ccccc1-2`, “inactive”; as for `CNCc1cc(F)ccc1Oc1ccc(Cl)c(Cl)c1`, “inactive”. The same measure, in the same setting: to `Oc1cc2ccccc2c2ccccc12` belongs 5.49 µM (active); to `CCCC1O[C@@H]2C[C@H]3[C@@H]4CCC5=CC(=O)C=C[C@]5(C)[C@H]4[C@@H](O)C[C@]3(C)[C@]2(C(=O)CO)O1` (stereo partly drawn), “inactive”. For the compound `CCOc1ccc2nc3cc(N)ccc3c(N)c2c1`, the Potency entry was “inactive”. On the same count and under the same terms, to `CC[C@@]1(O)C(=O)OCc2c1cc1n(c2=O)Cc2cc3c(CN(C)C)c(O)ccc3nc2-1` belongs “inactive”; to `O=c1[nH]sc2ccccc12`, “inactive”.

Test system in the next experiment: not listed separately
Kind of experiment: qHTS assay to identify small molecule agonists of the TGF-beta/Smad signaling pathway (AID 1346859; active = well fitted activation curve with a large enough effect in the signal ratio in the repeat runs, not every such curve was filed as active; the % refers to the signal ratio). Particulars: SBE-bla HEK293T, TGF-beta/Smad beta-lactamase reporter, 5 h; series mostly up to 76.8 µM. The method in brief:
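Read-out: fluorescence at 460 and 530 nm (405 nm excitation) after a 2 hr room-temperature incubation with beta-lactamase FRET substrate. SBE-bla HEK 293T cells had been treated with test compounds for 5 hr at 37 C.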
For the compound `CCCCCOC(=O)CCCC`, the Potency entry is “inactive”. The same measure, in the same setting: as for `Oc1cccc(-c2c3nc(c(-c4cccc(O)c4)c4ccc([nH]4)c(-c4cccc(O)c4)c4nc(c(-c5cccc(O)c5)c5ccc2[nH]5)CC4)C=C3)c1`, the entry is “inactive”. Turning to `O=[N+]([O-])c1ccccc1Nc1ccccc1`, the Potency result is “inactive”. Consider `O=C(Nc1ccc(Oc2ccc(Cl)cc2)c(Cl)c1)c1cc(I)cc(I)c1O`, for which the Potency entry was “inactive”. On the same count and under the same terms, to `CCc1cc(Cc2cc(CC)c(N)c(CC)c2)cc(CC)c1N` belongs “inactive”; to `O=C1C=CC(=O)N1`, “inactive”; to `Cc1cc(O)c(C(C)(C)C)cc1C(C)(C)C`, “inactive”.

Regarding `CCN(C(=O)c1cc(C)cc(OC[C@H](C)Nc2ccncc2)c1)C(C)C`, the Potency result was “inactive”.

As for `CC1=C(C(=O)OC(C)C)C(c2cccc([N+](=O)[O-])c2)C(C(=O)OC2CN(C(c3ccccc3)c3ccccc3)C2)=C(N)N1` (stereo not drawn), the Potency result was “inactive”. Still for that read-out and setting: as for `O=C(NOCC1CC1)c1ccc(F)c(F)c1Nc1ccc(I)cc1Cl`, the entry is “inactive”; as for `Nc1nc2ccccc2n1Cc1ccc(F)cc1`, “inactive”. On the same count and under the same terms, as for `O=C(Nc1cccc([N+](=O)[O-])c1)c1cc2ccccc2cc1O`, the entry is “inactive”; as for `Clc1ccc2n[nH]nc2c1`, “inactive”. The same measure, in the same setting: as for `Oc1ccc(C2(c3ccc(O)cc3)CC3CC2C2CCCC32)cc1` (stereo not drawn), the entry is “inactive”. With `CNCc1cc(F)ccc1Oc1ccc(Cl)c(Cl)c1`, the Potency result is “inactive”. Still for that read-out and setting: to `O=c1[nH]sc2ccccc12` belongs “inactive”.

Another experiment deals with Thyrotropin-releasing hormone receptor (Homo sapiens) (UniProt P34981). The experiment is described as follows: qHTS assay to identify small molecule antagonists of the thyrotropin-releasing hormone receptor (TRHR) signaling pathway (AID 1346877; active = well fitted inhibition curve with a large enough effect in the repeat runs, not every such curve was filed as active). Particulars: TRHR-HEK293, TRH-induced calcium fluorescence, antagonist mode; series mostly up to 51.3 µM. The method in brief:
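Antagonism is measured as suppression of the calcium response to 1 nM TRH in TRHR-HEK293 cells that have been dye-loaded for 2 h at 37 °C after overnight plating. Each compound is tested at 15 concentrations in triplicate.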
In the case of `Cc1cc(=O)oc2cc(N(C)C)ccc12`, the Potency result is “inactive”. Same read-out and setting: as for `OCCN(CCO)c1nc(N2CCCCC2)c2nc(N(CCO)CCO)nc(N3CCCCC3)c2n1`, the entry is “inactive”; as for `NC(=O)C1(N2CCCCC2)CCN(CCCN2c3ccccc3CCc3ccc(Cl)cc32)CC1`, “inactive”. On the same count and under the same terms, to `Cc1cccc2c1cc1ccc3cccc4ccc2c1c34` belongs “inactive”; to `CCCCCOC(=O)CCCC`, “inactive”. On the same count and under the same terms, to `O=[N+]([O-])c1ccccc1Nc1ccccc1` belongs “inactive”; to `CCCC(=O)OC[C@@H](OC(=O)CCC)[C@@H](OC(=O)CCC)[C@H](Cn1c2nc(=O)[nH]c(=O)c-2nc2cc(C)c(C)cc21)OC(=O)CCC`, “inactive”; to `O=C(Nc1ccc(Oc2ccc(Cl)cc2)c(Cl)c1)c1cc(I)cc(I)c1O`, “inactive”. On to `O=C(Nc1cccc(C(F)(F)F)c1)c1cc(Br)cc(Br)c1O`, for which the Potency result is “inactive”. On the same count and under the same terms, to `O=C1C=CC(=O)N1` belongs “inactive”.

As to `CCOC(=O)O[C@H](C)OC(=O)c1ccc2c(c1)cc(C(=O)NC1CCN(C(C)C)CC1)n2Cc1cc(-c2ccc(Cl)s2)on1`, the Potency result was “inactive”. Still for that read-out and setting: as for `CCN(CC)CCCC(C)Nc1c2ccc(Cl)cc2nc2ccc(OC)cc12` (stereo not drawn), the entry is “inactive”; as for `CN1CCC(Nc2ncc3ncnc(Nc4ccc(F)c(Cl)c4)c3n2)CC1`, “inactive”.

As for `CC1=C(C(=O)OC(C)C)C(c2cccc([N+](=O)[O-])c2)C(C(=O)OC2CN(C(c3ccccc3)c3ccccc3)C2)=C(N)N1` (stereo not drawn), the Potency result is “inactive”.

As to `COc1ccc(CN2CCN(C(c3ccc(F)cc3)c3ccc(F)cc3)CC2)c(OC)c1OC`, the Potency result was “inactive”. On the same count and under the same terms, to `O=C(Nc1cccc(Cl)c1)OCC#CCCl` belongs “inactive”; to `O=C(NOCC1CC1)c1ccc(F)c(F)c1Nc1ccc(I)cc1Cl`, “inactive”; to `O=C(Nc1cccc([N+](=O)[O-])c1)c1cc2ccccc2cc1O`, “inactive”. In the case of `Oc1ccc(C2(c3ccc(O)cc3)CC3CC2C2CCCC32)cc1` (stereo not drawn), the Potency entry is “inactive”. Still for that read-out and setting: as for `Nc1ccc2c3c(cccc13)-c1ccccc1-2`, the entry is “inactive”; as for `N=C1N=C(N)c2cc3ccccc3cc21`, “inactive”. On to `CCCC1O[C@@H]2C[C@H]3[C@@H]4CCC5=CC(=O)C=C[C@]5(C)[C@H]4[C@@H](O)C[C@]3(C)[C@]2(C(=O)CO)O1` (stereo partly drawn), for which the Potency result was “inactive”.
